The source made the active and inactive calls.
Tests used:
[1] = binders of probe aFSTL3 on microarray, primary screen, stem cell growth factor project, biochemical, small-molecule microarray, fluorescence 635/667 (AID 1064); conditions: higher = more signal;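 also: measures binding of the biotinylated anti-FSTL3 antibody to printed compounds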
[2] = binders from COS7 lysate, DM2A8 probe, primary screen, torsin A project, cell lysate, small-molecule microarray, fluorescence 635/667 (AID 1065); conditions: higher = more signal, COS7 lysate expressing mutant human TOR1A
[3] = binders of probe aFGF2 on microarray, primary screen, stem cell growth factor project, biochemical, small-molecule microarray, fluorescence 635/667 (AID 1067); conditions: higher = more signal;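 also: measures binding of biotinylated aFGF2 protein to printed compounds on slides; z-score merges feature fluorescence and signal-to-noise across triplicate slides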
[4] = binders of probe aFGF10 on microarray, primary screen, stem cell growth factor project, biochemical, small-molecule microarray, fluorescence 635/667 (AID 1071); conditions: higher = more signal;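 also: score merges 667 nm spot intensity and signal to noise from triplicate slides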
[5] = target: Neurogenic locus notch homolog protein 2 (Homo sapiens) (UniProt Q04721); experiment: Notch2 binders on small-molecule microarrays, primary screen, biochemical, small-molecule microarray, 635 nm fluorescence, stem cell growth factors (AID 1073); conditions: Notch2 binding, higher = more signal
[6] = target: Pro-neuregulin-1, membrane-bound isoform (Homo sapiens) (UniProt Q02297); experiment: NRG1 binders on small-molecule microarrays, primary screen, psychiatric disease protein project, biochemical, small-molecule microarray, fluorescence 635/667 (AID 1075); conditions: NRG1 binding, 635 nm fluorescence, higher = more signal;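 also: score combines 667 nm spot fluorescence with signal to noise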
[7] = test system: Neuregulin-1 EGF-like domain; experiment: binders of neuregulin-1 EGF-like domain, primary screen, biochemical, small-molecule microarray, 635 nm fluorescence (AID 1081); conditions: small-molecule microarray binding, higher = more signal;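 also: binding of the protein to compounds printed on small-molecule microarray slides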
[8] = FRG1 promoter luciferase signal modulators, primary screen, FRG1 inhibition for FSHD, cell-based, C2C12 myotubes, firefly/Renilla luciferase, luminescence (AID 1084); conditions: higher = more signal, called active from +8 up or from −8 down
[9] = binders of probe aFST on microarray, primary screen, stem cell growth factor project, biochemical, small-molecule microarray, fluorescence 635/667 (AID 1086); conditions: higher = more signal;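 also: score merges 667 nm fluorescence with signal-to-noise of each printed compound spot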
[10] = binders of probe aHhip on microarray, primary screen, stem cell growth factor project, biochemical, small-molecule microarray, fluorescence 635/667 (AID 1087); conditions: higher = more signal;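 also: score merges spot fluorescence at 667nm with spot signal to noise ratio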

Pro-neuregulin-1, membrane-bound isoform (Homo sapiens), sequence (Q02297 whole entry, looked up, the tested form may be a part, canonical isoform): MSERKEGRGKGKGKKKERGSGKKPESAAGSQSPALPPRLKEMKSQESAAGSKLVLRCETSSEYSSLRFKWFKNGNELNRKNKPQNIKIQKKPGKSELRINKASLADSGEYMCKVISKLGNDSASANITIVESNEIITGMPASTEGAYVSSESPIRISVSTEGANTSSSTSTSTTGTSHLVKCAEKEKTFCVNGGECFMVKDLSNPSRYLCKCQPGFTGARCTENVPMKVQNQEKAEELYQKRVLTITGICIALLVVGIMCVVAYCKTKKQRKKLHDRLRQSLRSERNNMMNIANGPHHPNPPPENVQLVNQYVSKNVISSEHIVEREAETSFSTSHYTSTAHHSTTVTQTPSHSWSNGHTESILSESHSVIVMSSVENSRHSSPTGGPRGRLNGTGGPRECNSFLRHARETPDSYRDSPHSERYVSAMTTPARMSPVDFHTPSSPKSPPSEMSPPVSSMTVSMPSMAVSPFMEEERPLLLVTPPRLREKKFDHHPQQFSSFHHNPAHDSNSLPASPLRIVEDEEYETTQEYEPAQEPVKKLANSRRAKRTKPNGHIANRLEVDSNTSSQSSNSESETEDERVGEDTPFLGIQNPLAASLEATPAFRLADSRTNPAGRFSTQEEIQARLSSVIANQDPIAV
Neurogenic locus notch homolog protein 2 (Homo sapiens), sequence (Q04721 whole entry, looked up, canonical isoform): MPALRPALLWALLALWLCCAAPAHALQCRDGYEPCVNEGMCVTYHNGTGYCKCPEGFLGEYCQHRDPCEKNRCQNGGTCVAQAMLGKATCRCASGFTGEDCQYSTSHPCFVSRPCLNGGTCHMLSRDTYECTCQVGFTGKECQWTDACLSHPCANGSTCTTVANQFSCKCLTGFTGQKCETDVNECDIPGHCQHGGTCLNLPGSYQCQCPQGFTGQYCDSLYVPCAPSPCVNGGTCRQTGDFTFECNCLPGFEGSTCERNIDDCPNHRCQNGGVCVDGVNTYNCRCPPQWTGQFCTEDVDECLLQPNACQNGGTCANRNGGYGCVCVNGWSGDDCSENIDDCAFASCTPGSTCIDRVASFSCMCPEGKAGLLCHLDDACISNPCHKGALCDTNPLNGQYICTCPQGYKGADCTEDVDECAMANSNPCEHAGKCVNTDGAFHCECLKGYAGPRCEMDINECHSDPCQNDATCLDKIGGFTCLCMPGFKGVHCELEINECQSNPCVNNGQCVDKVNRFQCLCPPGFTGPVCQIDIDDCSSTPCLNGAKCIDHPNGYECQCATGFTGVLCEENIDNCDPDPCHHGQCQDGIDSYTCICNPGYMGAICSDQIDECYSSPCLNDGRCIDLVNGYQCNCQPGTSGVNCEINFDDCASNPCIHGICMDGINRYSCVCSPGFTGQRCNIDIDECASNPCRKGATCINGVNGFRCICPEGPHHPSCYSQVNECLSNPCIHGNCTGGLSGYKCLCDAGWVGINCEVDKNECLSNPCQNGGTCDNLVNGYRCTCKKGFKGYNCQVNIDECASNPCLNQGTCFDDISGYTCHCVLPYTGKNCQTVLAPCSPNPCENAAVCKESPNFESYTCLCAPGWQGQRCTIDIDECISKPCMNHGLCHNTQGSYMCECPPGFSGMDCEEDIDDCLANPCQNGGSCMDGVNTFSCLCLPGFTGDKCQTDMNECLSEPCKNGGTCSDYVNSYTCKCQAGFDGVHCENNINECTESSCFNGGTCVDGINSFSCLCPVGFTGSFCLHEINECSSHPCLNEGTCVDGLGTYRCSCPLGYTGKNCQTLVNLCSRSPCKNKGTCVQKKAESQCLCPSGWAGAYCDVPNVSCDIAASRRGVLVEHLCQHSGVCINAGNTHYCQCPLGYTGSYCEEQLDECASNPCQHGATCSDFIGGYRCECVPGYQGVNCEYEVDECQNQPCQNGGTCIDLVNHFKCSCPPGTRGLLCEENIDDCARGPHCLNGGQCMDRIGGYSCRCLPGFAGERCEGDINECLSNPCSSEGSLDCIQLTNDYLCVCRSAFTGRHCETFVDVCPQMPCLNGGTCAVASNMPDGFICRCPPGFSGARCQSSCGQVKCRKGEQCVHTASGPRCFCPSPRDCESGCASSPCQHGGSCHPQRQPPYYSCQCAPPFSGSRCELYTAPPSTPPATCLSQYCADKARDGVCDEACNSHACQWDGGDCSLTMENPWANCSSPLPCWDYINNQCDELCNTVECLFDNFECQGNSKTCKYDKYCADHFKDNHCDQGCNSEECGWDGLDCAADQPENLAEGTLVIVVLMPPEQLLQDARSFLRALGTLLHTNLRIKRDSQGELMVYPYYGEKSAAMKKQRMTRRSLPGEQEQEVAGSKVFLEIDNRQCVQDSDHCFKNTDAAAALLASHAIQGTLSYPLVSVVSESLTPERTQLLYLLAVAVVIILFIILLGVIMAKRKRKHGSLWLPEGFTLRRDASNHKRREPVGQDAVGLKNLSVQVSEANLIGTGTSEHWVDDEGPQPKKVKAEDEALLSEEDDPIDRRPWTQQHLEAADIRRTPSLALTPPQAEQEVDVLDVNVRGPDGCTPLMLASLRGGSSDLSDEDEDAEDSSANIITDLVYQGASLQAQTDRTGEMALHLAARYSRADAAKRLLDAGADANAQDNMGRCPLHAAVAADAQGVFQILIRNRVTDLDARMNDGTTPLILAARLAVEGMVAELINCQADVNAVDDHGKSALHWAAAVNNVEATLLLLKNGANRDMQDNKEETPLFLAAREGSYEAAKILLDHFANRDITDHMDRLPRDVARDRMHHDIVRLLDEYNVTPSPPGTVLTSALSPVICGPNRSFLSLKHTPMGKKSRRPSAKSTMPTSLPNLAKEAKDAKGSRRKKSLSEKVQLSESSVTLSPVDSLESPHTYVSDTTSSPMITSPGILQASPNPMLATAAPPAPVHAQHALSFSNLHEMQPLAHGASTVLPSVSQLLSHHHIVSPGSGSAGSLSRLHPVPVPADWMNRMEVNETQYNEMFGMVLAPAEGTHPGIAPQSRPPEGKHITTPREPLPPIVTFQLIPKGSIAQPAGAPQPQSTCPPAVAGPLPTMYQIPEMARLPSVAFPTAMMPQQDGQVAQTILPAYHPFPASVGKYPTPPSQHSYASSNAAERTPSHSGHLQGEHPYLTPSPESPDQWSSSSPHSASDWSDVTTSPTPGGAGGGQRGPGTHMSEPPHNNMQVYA

Structure (SMILES) | composite z-score [1] | composite z-score [2] | composite z-score [3] | composite z-score [4] | composite z-score [5] | composite z-score [6] | composite z-score [7] | z-score [8] | composite z-score [9] | composite z-score [10]
COc1ccc([Si](C)(C)[C@@H]2[C@@H](CCO)O[C@]3(C(=O)N(Cc4ccccc4)c4ccc(N(C=O)c5ccccc5)cc43)[C@H]2C)cc1 | -0.106 | 0.255 | -0.133 | 0.465 | 0.154 | 0.359 | 0.979 | -2.04 (inactive) | -0.176 | -0.236
C=C(CCCC)/C(=C/C[C@H](OC(C)=O)c1ccc(CO)o1)c1cc(C(=O)OC)ccc1OC | -0.509 | -0.296 | -0.0333 | 0.525 | -0.0467 | 0.714 | 0.888 | -0.313 (inactive) | 0.439 | -0.0618
CN(C)CCCC[C@@H]1NC(=O)[C@@H]2C[C@H](C(=O)NCc3ccc(F)cc3)[C@H](c3cccc(OCCO)c3)N2C1=O | -0.173 | -0.114 | -0.0707 | 0.738 | -0.252 | 0.617 | 1.02 | 1.36 (inactive) | 0.202 | -0.41
C=CCN1C(=O)[C@]2(Cc3ccccc31)N=C(c1ccc(OCCCO)cc1)O[C@@H]2c1ccccc1 | 0.5 | 0.152 | -0.062 | 0.439 | 1.6 | 0.904 | 1.2 | -2.5 (inactive) | 0.961 | 0.0854
CC1(C)C(=O)C(c2ccccc2)=C2CN3C(=O)N(CCc4ccccc4)C(=O)C3(Cc3ccccc3)C=C21 (stereo not given) | 0.0442 | -0.219 | -0.0465 | 0.235 | 1.63 | 0.328 | 0.949 | 0.586 (inactive) | 1.15 | -0.11
C=CCOC(=O)[C@@H]1[C@H]2C(=O)O[C@H](c3ccccc3)[C@H](c3ccccc3)N2[C@H](c2ccc(OCCOC(=O)[C@H]3C[C@H]4C(=O)N[C@@H](Cc5ccccc5)C(=O)N4[C@H]3c3ccc(O)cc3)cc2)[C@@]12C(=O)Nc1ccc(I)cc12 | -0.248 | 1.33 | -0.0939 | 0.459 | 1.11 | 0.846 | 1.3 | 1.16 (inactive) | 0.248 | -0.0994
CC1CC/C=C\[C@H]2OC34C=CCN(Cn5nnc6ccccc65)C(=O)[C@H]3N(CCCO)C(=O)[C@@H]4C2C(=O)O1 (stereo not given in full) | 0.536 | -1.14 | -0.0973 | -0.988 | -0.955 | 1.38 | 1.57 | -0.275 (inactive) | -0.474 | -0.196
COCCCNC(=O)[C@]1(Cc2ccccc2N=[N+]=[N-])N=C(c2ccc(OCCCO)cc2)O[C@@H]1c1ccccc1CN=[N+]=[N-] | 0.201 | 0.157 | 0.182 | 1.05 | 1.68 | 1.49 | 1.33 | -0.0402 (inactive) | 1.33 | -0.0296
CCOC1=C2C(c3ccc(C)cc3)N(S(=O)(=O)c3ccc(C)cc3)CC2n2c(=O)n(-c3ccccc3)c(=O)n2C1 (stereo not given) | -0.19 | 0.475 | 0.0876 | 0.94 | 1.55 | 1.13 | 0.0031 | -3.93 (inactive) | 0.701 | -0.26
C=CCOC(=O)[C@H]1[C@@H]2C(=O)O[C@@H](c3ccccc3)[C@@H](c3ccccc3)N2[C@@H](c2ccc(OCCOC(=O)[C@@H]3C[C@@H]4C(=O)NCC(=O)N4[C@@H]3c3ccc(O)cc3)cc2)[C@]12C(=O)Nc1ccc(I)cc12 | -0.321 | 0.335 | 0.0364 | 0.438 | 0.93 | 1.17 | 1.27 | -0.0667 (inactive) | 0.317 | 0.107
Cn1c2c(c3ccccc31)C(=O)C1NC2C=CC1(C)C(=O)OCc1ccccc1 (stereo not given) | 1.03 | 0.979 | -0.176 | -1.31 | -1.15 | 1.06 | 0.467 | -1.52 (inactive) | -0.478 | -0.0645
C/C=C/[C@H](CCn1cc([C@H](O)c2ccccc2)nn1)[Si](C)(C)c1ccc(OC)cc1 | 1.18 | -0.153 | -0.234 | -0.071 | -1.51 | 0.0287 | -0.0288 | -0.488 (inactive) | -1.04 | -0.374
C=CCOC(=O)[C@@H]1[C@H]2C(=O)O[C@H](c3ccccc3)[C@H](c3ccccc3)N2[C@H](c2ccc(OCCOC(=O)[C@H]3C[C@H]4C(=O)N[C@@H](CC(C)C)C(=O)N4[C@H]3c3cccc(OCCO)c3)cc2)[C@@]12C(=O)Nc1ccc(I)cc12 | -0.187 | 0.83 | -0.0232 | 0.81 | 0.809 | 0.71 | 1.27 | 1.6 (inactive) | 0.186 | -0.0296
C[n+]1ccc2ccc(O)cc2c1 | -0.201 | 1.46 | -0.081 | 0.0493 | 0.12 | 0.615 | 0.767 | 1.53 (inactive) | -0.173 | -0.0994
COCCCNC(=O)[C@@]1(Cc2ccccc2I)c2ccccc2C(=O)N(Cc2ccccc2)[C@H]1c1ccc(CO)cc1 | 0.094 | -0.785 | -0.142 | -0.487 | -1.61 | 0.542 | 1.34 | -4.46 (inactive) | -0.656 | 0.0695
CN(C)CCCCCCNC(=O)[C@@H]1C[C@@H]2C(=O)N[C@@H](Cc3ccccc3)C(=O)N2[C@@H]1c1cccc(OCCO)c1 | 0.0797 | 1.42 | -0.0605 | 0.215 | 0.0438 | 1.42 | 1.33 | 3.59 (inactive) | 0.258 | 0.241
C=C(COC)C(=O)CC[C@@H](OC(=O)c1ccccc1-c1ccccc1C(=O)O)c1ccc(CO)o1 | -0.229 | 1.23 | -0.0449 | -0.177 | 0.187 | 0.982 | 1.36 | -3.75 (inactive) | -0.551 | -0.0994

From PubChem BioAssay
